For 36 molecules, z-score results are on record in PubChem BioAssay.

Each structure is given as a SMILES string. Values without a mark were called inactive.

The nature of the test: E. coli acrAB mutant growth effects, primary screen, E. coli filamentation inducers, strain DRC39, OD650, 24 h (AID 1178).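 Note: growth measured as culture turbidity by optical density at 650 nm; test concentration not given here.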 The note with it: higher = more signal, called active from +8 up or from −8 down.
On to `CC=CC1=C(CO)[C@H](O)[C@H]2O[C@H]2[C@H]1O`, for which the z-score was -0.227.
Consider `COCCNC(=O)OCC1CCCC2(CC(OC(=O)NCCc3ccc(F)cc3)CC(CCC(=O)N[C@@H](C)C(=O)OC)O2)O1` (stereo partly specified), for which the z-score was 0.963.
Regarding `CC(C)[C@H](NC(=O)OC(C)(C)C)[C@@H](O)CC(=O)OC(C)(C)C`, the z-score is -1.69.
Turning to `CCc1cc2c(nc1CC)CCN(CCC(C)=NOC[C@@H](O)COCc1ccco1)C2`, the z-score is 0.377.
Then `CCOC(=O)[C@H](Cc1ccccc1)NC(=O)CCC1CC(OC(=O)NCc2ccc3c(c2)OCO3)CC2(CCCC(COC(=O)NCc3ccccc3)O2)O1` (stereo partly specified), with 0.703; and `C=CCOC(=O)[C@H]1[C@@H]2C(=O)O[C@@H](c3ccccc3)[C@@H](c3ccccc3)N2[C@@H](c2ccc(OCCOC(=O)[C@H]3C[C@H]4C(=O)N[C@@H](Cc5ccccc5)C(=O)N4[C@H]3c3ccc(O)cc3)cc2)[C@]12C(=O)Nc1ccccc12`, with -0.38.
Then `C=CC[C@@H]1C=C[C@H](ON=C2c3cc(OC)ccc3O[C@H](c3cccc(OC)c3)[C@H]2O)[C@@H](CO)O1`, with 0.57.
With `CC(C)(C)N1C(=O)[C@H]2[C@H]3[C@H](O)[C@H](O)CC(=NO[C@@H]4O[C@H](CO)[C@@H](O)[C@H](O)[C@H]4O)[C@@H]3CC[C@H]2C1=O`, the z-score was 0.398.
Turning to `CC(C)=NOCc1cccc(-c2cc(-c3ccccc3)no2)c1`, the z-score was 1.19.
Then `C[C@H]1CC[C@@H](C(=O)O)N[C@@H]1c1ccc(C#CCN(C)C)cc1`, with 0.554; and `CO[C@H]1COC(=O)[C@H](C)NC(=O)[C@@H](C)COC(=O)CC=C[C@@H]1C`, with 0.327; and `COC(=O)CC=C[C@H](C)[C@H](CO)NS(=O)(=O)c1ccc(C)cc1`, with -0.586.
Then `Cc1cc2c(nc1C)CCCN2CC(C)ON=C1[C@H]2CCn3c(=O)n(-c4ccccc4)c(=O)n3[C@H]2[C@H](O)[C@@H]2O[C@H]12` (stereo partly specified), with -1.05.
In the case of `CC(C)OC(=O)C=C1C[C@@H](c2ccc(C#N)cc2)O[C@@H](c2ccc(C#N)cc2)O1`, the z-score is -0.667.
In the case of `CO[C@H]1COC(=O)[C@H](C)COC(=O)CC=C[C@@H](C)[C@H](OC)COC(=O)CC=C[C@@H]1C`, the z-score was 0.778.
In the case of `CC(CCN1CCc2nc(-c3ccccc3)c(-c3ccccc3)cc2C1)=NO[C@@H](C)c1cn([C@H](CO)Cc2ccccc2)nn1`, the z-score is -0.249.
Turning to `COc1ccc([Si](C)(C)[C@@H]2[C@@H](CC(=O)N3CCC[C@H]3CO)O[C@]3(C(=O)N(Cc4cccc(N5CCC5=O)c4)c4ccccc43)[C@H]2C)cc1`, the z-score was 0.52.
As for `COc1ccccc1CN1C(=O)c2ccccc2[C@@H](C(=O)NCC(F)(F)F)[C@@H]1c1ccc(CO)cc1`, the z-score is 0.796.
With `[N-]=[N+]=NCc1ccccc1[C@@H]1OC(c2ccc(OCCCO)cc2)=N[C@]1(Cc1ccccc1)C(=O)N1CCOCC1` the figure was 0.559.
Then `CC(C)(C)OC(=O)CC[C@]1(C(=O)NCc2ccccc2)N=C(c2ccc(OCCCO)cc2)O[C@H]1c1ccccc1`, with 0.732; and `CC1CC/C=C\[C@H]2OC34C=CCN(Cn5nnc6ccccc65)C(=O)[C@H]3N(CCO)C(=O)[C@@H]4C2C(=O)O1` (stereo partly specified), with 0.673; and `CCOC(=O)CCN1C(=O)[C@H]2[C@H]3[C@H](O)C=CC(=O)[C@@H]3CC[C@H]2C1=O`, with 0.446.
Then `O=C1C[C@@H](O)[C@@H](O)[C@@H]2[C@@H]3C(=O)N(Cc4ccc5c(c4)OCO5)C(=O)[C@@H]3CC[C@@H]12`, with 0.0081; and `CCN1C(=O)[C@H]2[C@H]3[C@H](O)[C@H](O)CC(=NO[C@@H]4O[C@H](CO)[C@@H](O)[C@H](O)[C@H]4O)[C@@H]3CC[C@H]2C1=O`, with 0.226.
As to `C#CCCCON=C1C[C@@H](O)[C@@H](O)[C@@H]2[C@@H]3C(=O)N(Cc4ccccc4)C(=O)[C@@H]3CC[C@H]12`, the z-score was -0.039.
With `C[C@@H](c1ccccc1)N1C(=O)[C@H]2[C@H]3[C@H](O)[C@H](O)CC(=NNC(=O)OCc4ccccc4)[C@H]3CC[C@H]2C1=O` the figure was -0.327; with `COC(=O)[C@H](C)NC(=O)CCC1CC(OC(=O)NCc2cccc3ccccc23)CC2(CCCC(COC(=O)NCCc3ccc(Cl)cc3)O2)O1` (stereo partly specified), -0.0798.
Then `CCc1cc2c(nc1CC)CCN(CCC(C)=NOC(C)CN1CCCc3nc(C)c(C)cc31)C2` (stereo unspecified), with 0.278; and `COC(=O)[C@@]1(Cc2ccc(OC)cc2)[C@H]2c3cc(C(=O)N4CCCC4)n(Cc4cc(F)c(F)c(F)c4)c3C[C@H]2CN1C(=O)c1ccccc1`, with -0.824; and `CN1C(=O)C2C=CC(C(O)c3ccc(Br)cc3)N(N(c3ccccc3)c3ccccc3)C2C1=O` (stereo unspecified), with -0.499.
With `CCOC(=O)NN=C1C[C@@H](O)[C@@H](O)[C@@H]2[C@@H]3C(=O)N(CC)C(=O)[C@@H]3CC[C@@H]12` the figure was -0.145; with `O=C(CS)NCCCCCNC(=O)[C@@H]1C[C@@H]2C(=O)N[C@@H](Cc3ccccc3)C(=O)N2[C@@H]1c1ccc(O)cc1`, 0.411.
Consider `C=CC[C@]1(C(=O)NCc2ccccc2)N=C(c2ccc(OCCCO)cc2)O[C@H]1c1ccccc1`, for which the z-score was 0.0557.
For the molecule `O=C1[C@H]2[C@H]3[C@H](O)[C@H](O)CC(=NOCc4ccccc4)[C@H]3CC[C@H]2C(=O)N1c1cccc(Oc2ccccc2)c1`, the z-score is 0.416.
On to `COC(=O)CC=C[C@@H](C)[C@H](OC)c1ccccc1Br`, for which the z-score was 0.25.
With `CCN1C(=O)[C@H]2[C@H]3[C@H](O)C=CC(=O)[C@@H]3CC[C@H]2C1=O` the figure was 0.484.
